Data published in PubChem BioAssay AID1159580 (chemical genetic matrix, 2015).
The whole screen tested about 5,500 compounds, of which about 2,000 (36%) were called active. Not shown: some 18% with an inconclusive outcome. Cut-off read from the data, not from the text of the source: active = normalized growth mostly below about 0.91 (no sharp cut-off); inconclusive = no clear call, values can overlap the other calls; inactive = mostly above about 0.92. The list shows a part of the results.

Assay: chemical genetic growth profiling, strain panel (AID 1159580);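 note: tested at 20 µM; growth read once vehicle control cultures reached saturation at 30 °C; 1 = growth at the plate median or of vehicle wells; lower values mean less growth of the strain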
Details: growth OD

Measured: normalized growth

C[C@@H]1O[C@@H](O[C@H]2[C@@H](Oc3cc(O)c4c(c3)O[C@H](c3ccc(O)cc3)CC4=O)O[C@H](CO)[C@@H](O)[C@@H]2O)[C@H](O)[C@H](O)[C@H]1O
inactive: S. cerevisiae deletion strains, locus YJR075W, strain HOC1, active compounds read low 0.996 | S. cerevisiae deletion strains, locus YKL009W, strain mrt4, active compounds read low 0.997 | S. cerevisiae deletion strains, locus YKL068W, active compounds read low 1 | S. cerevisiae deletion strains, locus YKL085W, strain MDH1 (second series), active compounds read low 0.996 | S. cerevisiae deletion strains, locus YKL085W, strain MDH1, active compounds read low 0.996 | S. cerevisiae deletion strains, locus YKL160W, strain elf1, active compounds read low 0.971 | S. cerevisiae deletion strains, locus YKL190W, strain CNB1, active compounds read low 1 | S. cerevisiae deletion strains, locus YKR001C, strain vps1, active compounds read low 1.01 | S. cerevisiae deletion strains, locus YKR026C, strain gcn3, active compounds read low 0.996 | S. cerevisiae deletion strains, locus YKR091W, strain srl3, active compounds read low 0.969 | S. cerevisiae deletion strains, locus YLL001W, strain dnm1, active compounds read low 0.952 | S. cerevisiae deletion strains, locus YLL026W, active compounds read low 0.974 | S. cerevisiae deletion strains, locus YLL041C, strain sdh2, active compounds read low 0.983 | S. cerevisiae deletion strains, locus YLR027C, strain aat2, active compounds read low 0.967 | S. cerevisiae deletion strains, locus YLR039C, strain RIC1, active compounds read low 0.97 | S. cerevisiae deletion strains, locus YLR058C, strain SHM2, active compounds read low 0.977 | S. cerevisiae deletion strains, locus YLR102C, strain apc9, active compounds read low 1 | S. cerevisiae deletion strains, locus YLR113W, strain HOG1, active compounds read low 0.969 | S. cerevisiae deletion strains, locus YLR221C, strain rsa3, active compounds read low 0.957 | S. cerevisiae deletion strains, locus YLR258W, strain gsy2, active compounds read low 0.981 | S. cerevisiae deletion strains, locus YLR262C, strain YPT6 (second series), active compounds read low 0.979 | S. cerevisiae deletion strains, locus YLR262C, strain YPT6, active compounds read low 0.969 | S. cerevisiae deletion strains, locus YLR268W, strain sec22, active compounds read low 1.01 | S. cerevisiae deletion strains, locus YLR320W, strain mms22, active compounds read low 0.969 | S. cerevisiae deletion strains, locus YLR330W, strain CHS5, active compounds read low 0.99 | S. cerevisiae deletion strains, locus YLR342W, strain FKS1 (second series), active compounds read low 1.03 | S. cerevisiae deletion strains, locus YLR342W, strain FKS1, active compounds read low 0.98 | S. cerevisiae deletion strains, locus YLR357W, strain rsc2, active compounds read low 0.956 | S. cerevisiae deletion strains, locus YLR370C, strain arc18, active compounds read low 0.981 | S. cerevisiae deletion strains, locus YLR371W, strain rom2, active compounds read low 0.997 | S. cerevisiae deletion strains, locus YLR384C, strain iki3, active compounds read low 0.963 | S. cerevisiae deletion strains, locus YLR418C, strain cdc73, active compounds read low 1.03 | S. cerevisiae deletion strains, locus YML016C, strain PPZ1, active compounds read low 0.984 | S. cerevisiae deletion strains, locus YML032C, strain rad52, active compounds read low 0.996 | S. cerevisiae deletion strains, locus YML120C, strain ndi1, active compounds read low 0.953 | S. cerevisiae deletion strains, locus YML124C, strain tub3, active compounds read low 0.993 | S. cerevisiae deletion strains, locus YMR058W, strain fet3, active compounds read low 0.972 | S. cerevisiae deletion strains, locus YMR078C, strain ctf18, active compounds read low 0.993 | S. cerevisiae deletion strains, locus YMR125W, strain sto1, active compounds read low 0.941 | S. cerevisiae deletion strains, locus YMR129W, active compounds read low 0.974 | S. cerevisiae deletion strains, locus YMR205C, strain PFK2, active compounds read low 0.962 | S. cerevisiae deletion strains, locus YMR223W, strain ubp8, active compounds read low 0.991 | S. cerevisiae deletion strains, locus YMR231W, strain pep5, active compounds read low 0.983 | S. cerevisiae deletion strains, locus YMR263W, strain SAP30, active compounds read low 0.987 | S. cerevisiae deletion strains, locus YMR307W, strain GAS1, active compounds read low 1.04 | S. cerevisiae deletion strains, locus YNL067W, strain RPL9B, active compounds read low 1 | S. cerevisiae deletion strains, locus YNL071W, strain lat1, active compounds read low 0.979 | S. cerevisiae deletion strains, locus YNL128W, strain TEP1, active compounds read low 0.975 | S. cerevisiae deletion strains, locus YNL153C, strain GIM3, active compounds read low 0.981 | S. cerevisiae deletion strains, locus YNL183C, strain NPR1, active compounds read low 0.92 | S. cerevisiae deletion strains, locus YNL209W, strain ssb2, active compounds read low 0.971 | S. cerevisiae deletion strains, locus YNL233W, strain BNI4, active compounds read low 0.991 | S. cerevisiae deletion strains, locus YNL248C, strain rpa49, active compounds read low 0.977 | S. cerevisiae deletion strains, locus YNL250W, strain rad50, active compounds read low 0.982 | S. cerevisiae deletion strains, locus YNL271C, strain bni1, active compounds read low 0.999 | S. cerevisiae deletion strains, locus YNL298W, strain CLA4, active compounds read low 1 | S. cerevisiae deletion strains, locus YNL307C, strain MCK1, active compounds read low 1 | S. cerevisiae deletion strains, locus YNL322C, strain KRE1 (second series), active compounds read low 0.951 | S. cerevisiae deletion strains, locus YNL322C, strain KRE1, active compounds read low 0.987 | S. cerevisiae deletion strains, locus YNR049C, strain mso1, active compounds read low 0.961 | S. cerevisiae deletion strains, locus YNR052C, strain pop2, active compounds read low 0.998 | S. cerevisiae deletion strains, locus YOL006C, strain TOP1, active compounds read low 0.962 | S. cerevisiae deletion strains, locus YOL012C, strain htz1 1.14 | S. cerevisiae deletion strains, locus YOL147C, strain pex11, active compounds read low 1 | S. cerevisiae deletion strains, locus YOR001W, strain rrp6, active compounds read low 0.998 | S. cerevisiae deletion strains, locus YOR061W, strain CKA2, active compounds read low 0.967 | S. cerevisiae deletion strains, locus YOR069W, strain VPS5, active compounds read low 0.99 | S. cerevisiae deletion strains, locus YOR070C, strain gyp1, active compounds read low 0.981 | S. cerevisiae deletion strains, locus YOR080W, strain dia2, active compounds read low 0.967 | S. cerevisiae deletion strains, locus YOR083W, strain WHI5, active compounds read low 0.947 | S. cerevisiae deletion strains, locus YOR106W, strain vam3, active compounds read low 0.954 | S. cerevisiae deletion strains, locus YOR136W, strain idh2, active compounds read low 0.999 | S. cerevisiae deletion strains, locus YOR144C, strain elg1, active compounds read low 1 | S. cerevisiae deletion strains, locus YOR184W, strain ser1, active compounds read low 0.991 | S. cerevisiae deletion strains, locus YOR231W, strain MKK1, active compounds read low 0.98 | S. cerevisiae deletion strains, locus YOR265W, strain rbl2, active compounds read low 0.983 | S. cerevisiae deletion strains, locus YOR270C, strain vph1, active compounds read low 0.915 | S. cerevisiae deletion strains, locus YOR290C, strain snf2, active compounds read low 0.919 | S. cerevisiae deletion strains, locus YOR316C, strain cot1, active compounds read low 0.992 | S. cerevisiae deletion strains, locus YPL051W, strain arl3, active compounds read low 0.987 | S. cerevisiae deletion strains, locus YPL055C, strain LGE1, active compounds read low 0.973 | S. cerevisiae deletion strains, locus YPL078C, strain atp4, active compounds read low 0.968 | S. cerevisiae deletion strains, locus YPL106C, strain sse1, active compounds read low 0.942 | S. cerevisiae deletion strains, locus YPL240C, strain hsp82, active compounds read low 0.973 | S. cerevisiae deletion strains, locus YPL241C, strain CIN2, active compounds read low 0.991 | S. cerevisiae deletion strains, locus YPL256C, strain CLN2, active compounds read low 0.998 | S. cerevisiae deletion strains, locus YPR119W, strain clb2, active compounds read low 1 | S. cerevisiae deletion strains, locus YPR141C, strain kar3, active compounds read low 0.992 | S. cerevisiae deletion strains, locus YPR163C, strain tif3, active compounds read low 1 | S. cerevisiae deletion strains, locus YPR167C, strain met16, active compounds read low 0.998 | S. cerevisiae deletion strains, strain wtn01, active compounds read low 0.997 | S. cerevisiae strains, strain wild type, active compounds read low 0.98
